# Experimental data published in PubChem BioAssay (Tox21).
# Several values for one entry are separate records, joined by “and”; a condition that tells them apart may be missing. Identical values can stand only once. Inconclusive results are not listed. Entries that show only a call come without a potency. Where a structure was tested more than once in an assay, its records may differ in their call. Activity calls are given as the source filed them. Unless noted, calls follow the shape of the full dose curve.
# Columns and labels:
# [1] = qHTS assay to identify small molecule antagonists of the sonic hedgehog signaling (Shh) pathway (AID 1259369); also: nearly all actives have a fitted effect of over 45% in size; also: potency is read from the fitted curve at half-maximal effect
# In short: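 Conditioned medium drives Shh signalling in 3T3Gli1-Luc cells; compounds in DMSO co-applied, 24hr at 37 C, then luciferase luminescence.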
# [2] = qHTS assay to identify small molecule agonists of the androgen receptor (AR) signaling pathway in the presence of an antagonist - cell viability counter screen (AID 1259379; active = well fitted curve in the direction sought with a large enough effect in the repeat runs; an effect the other way counts as inactive or inconclusive; also: nearly all actives have a fitted effect of over 25% in size; also: potency is read from the fitted curve at half-maximal effect)
# In short: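 A CellTiter-Fluor read-out measured viability of MDA-kb2 reporter cells (MMTV promoter with AR and GR response elements). Treatment: nilutamide 3.0uM final with compounds at 15 concentrations, 16 hr, 37C, 0% CO2.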
# [3] = qHTS assay to identify small molecule agonists of the estrogen receptor beta (ER-beta) signaling pathway - cell viability counter screen (AID 1259380; active = well fitted curve in the direction sought with a large enough effect in the repeat runs; an effect the other way counts as inactive or inconclusive; also: nearly all actives have a fitted effect of over 30% in size; also: potency is read from the fitted curve at half-maximal effect)
# In short: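 Cells used were ER-beta-UAS-bla HEK293T in medium with 2% charcoal-stripped FBS. They were treated for 16 hr at 37C. Viability came from CellTiter-Glo luminescence.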
# [4] = biological target: Androgen receptor (Homo sapiens) (UniProt P10275); experiment: qHTS assay to identify small molecule agonists of the androgen receptor (AR) signaling pathway in the presence of an antagonist (AID 1259381); also: nearly all actives have a fitted effect of over 15% in size; also: potency is read from the fitted curve at half-maximal effect
# In short: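 Using human MDA-kb2 cells with an MMTV promoter–luciferase construct (AR and GR response elements), agonist activity is scored under 3.0uM nilutamide (final) co-treatment; 16hr incubation, 37C, luminescence readout via ONE-Glo.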
# [5] = qHTS assay to identify small molecule antagonists of the estrogen receptor beta (ER-beta) signaling pathway - cell viability counter screen (AID 1259382; active = well fitted curve in the direction sought with a large enough effect in the repeat runs; an effect the other way counts as inactive or inconclusive; also: nearly all actives have a fitted effect of over 55% in size; also: potency is read from the fitted curve at half-maximal effect)
# In short: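 Agonist-stimulated (1nM E2) ER-beta-UAS-bla HEK293T cells are incubated with library compounds for 16 hr at 37C. Cell viability is then assessed in the reporter-assay wells by adding CellTiter-Glo and reading luminescence after 30 min.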
# [6] = biological target: Estrogen receptor (Homo sapiens) (UniProt P03372); experiment: qHTS assay to identify small molecule agonists of the estrogen receptor alpha (ER-alpha) signaling pathway in the presence of an antagonist (AID 1259383); also: top concentration of the series differs between compounds; nearly all actives have a fitted effect of over 15% in size
# In short: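 Using VM7Luc4E2 cells seeded 24hr before treatment, antagonist ICI-182,780 (10.0nM final) was added, followed by compounds at 15 concentrations. Plates incubated 22hr; ONE-Glo luminescence quantified reporter activity.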
# [7] = biological target: Progesterone receptor (Homo sapiens) (UniProt P06401); experiment: qHTS assay to identify small molecule agonists of the progesterone receptor (PR) signaling pathway (AID 1346784); also: nearly all actives have a fitted effect of over 30% in size; also: potency is read from the fitted curve at half-maximal effect
# In short: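 HEK 293T PR-UAS-bla reporter cells, 2% charcoal-stripped FBS; 6 hr settle at 37C/5% CO2, compound (DMSO) 16 hr, LiveBLAzer B/G FRET substrate 2 hr RT, fluorescence intensity read.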
# [8] = biological target: Progesterone receptor (Homo sapiens) (UniProt P06401); experiment: qHTS assay to identify small molecule antagonists of the progesterone receptor (PR) signaling pathway (AID 1346795; active = well fitted inhibition curve with a large enough effect in the signal ratio in the repeat runs, not every such curve was filed as active; the % refers to the signal ratio; also: potency is read from the fitted curve at half-maximal effect)
# In short: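 Beta-lactamase reporter, HEK293T PR-UAS-bla line; 2% charcoal-stripped FBS; 6 hr pre-incubation, 37C/5% CO2. Compound + R5020 1 nM final, 16 hr. LiveBLAzer B/G FRET substrate, 2 hr RT; fluorescence intensity read.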
# [9] = qHTS assay to identify small molecule agonists of the progesterone receptor (PR) signaling pathway - cell viability counter screen (AID 1346799); also: nearly all actives have a fitted effect of over 45% in size; also: potency is read from the fitted curve at half-maximal effect
# In short: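 HEK293T PR-UAS-bla, 3,000 cells/well, 2% charcoal-stripped FBS; 6 h settle, compound 16 h at 37C/5% CO2; LiveBLAzer 2 h RT, then CellTiter-Glo 30 min RT, luminescence read.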
# [10] = qHTS assay to identify small molecule agonists of the TGF-beta/Smad signaling pathway - cell viability counter screen (AID 1346829; active = well fitted curve in the direction sought with a large enough effect in the repeat runs; an effect the other way counts as inactive or inconclusive; also: nearly all actives have a fitted effect of over 45% in size; also: potency is read from the fitted curve at half-maximal effect)
# In short: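 Same-well cytotoxicity: CellTiter-Glo added after the 2 hr room-temperature beta-lactamase substrate step, luminescence measured 30 min later; cells had 5 hr of compound at 37 C.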
# [11] = biological target: Thyrotropin-releasing hormone receptor (Homo sapiens) (UniProt P34981); experiment: qHTS assay to identify small molecule antagonists of the thyrotropin-releasing hormone receptor (TRHR) signaling pathway (AID 1346877; active = well fitted inhibition curve with a large enough effect in the repeat runs, not every such curve was filed as active; also: series mostly up to about 51 µM)
# In short: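 Screening used HEK293 cells engineered with TRHR, with a brief 5 min room-temperature compound exposure preceding addition of TRH to 1 nM. The read-out was kinetic calcium-dye fluorescence, concentration-response from 15 doses in triplicate.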
# [12] = biological target: Thyrotropin-releasing hormone receptor (Homo sapiens) (UniProt P34981); experiment: qHTS assay to identify small molecule agonists of the thyrotropin-releasing hormone receptor (TRHR) signaling pathway (AID 1346891);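 also: HEK293 cells expressing TRHR with calcium dye readout; series mostly up to about 58 µM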
# In short: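 HEK293/TRHR cells, 1500 per well, 18 h 37 °C; Ca dye 2 h 37 °C; pin-tool compound addition (agonist mode); kinetic fluorescence 3 min, 1 s reads; 15 concentrations, triplicate.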
# [13] = qHTS assay to identify small molecule agonists or antagonists of the thyroid stimulating hormone receptor (TSHR) signaling pathway - wild type cell line counter screen (AID 1259384); also: potency is read from the fitted curve at half-maximal effect
# In short: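 Wild-type HEK293 cells were plated 18 h at 37 C/5% CO2, pin-dosed with compound plus Ro20-1724 medium, held 30 min at room temperature, then given cAMP-d2 and anti-cAMP-cryptate; fluorescence was read after 1 h. Fifteen concentrations, triplicate.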
# [14] = qHTS assay to identify small molecule agonists of the estrogen receptor alpha (ER-alpha) signaling pathway in the presence of an antagonist - cell viability counter screen (AID 1259386; active = well fitted curve in the direction sought with a large enough effect in the repeat runs; an effect the other way counts as inactive or inconclusive;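 also: cells exposed to compounds for 22 h at 37 °C before the viability read; nearly all actives have a fitted effect of over 30% in size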; also: potency is read from the fitted curve at half-maximal effect)
# In short: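 ICI-182,780 at 10.0nM final accompanies the compound titration (15 concentrations, 22hr, 37C) on VM7Luc4E2 cells. The CellTiter-Fluor fluorescence readout runs in the same wells as the luciferase assay.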
# [15] = qHTS assay to identify small molecule agonists of the TGF-beta/Smad signaling pathway (AID 1346859; active = well fitted activation curve with a large enough effect in the signal ratio in the repeat runs, not every such curve was filed as active; the % refers to the signal ratio; also: series mostly up to about 77 µM)
# In short: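 Read-out: fluorescence at 460 and 530 nm (405 nm excitation) after a 2 hr room-temperature incubation with beta-lactamase FRET substrate. SBE-bla HEK 293T cells had been treated with test compounds for 5 hr at 37 C.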
# [16] = biological target: Thyrotropin receptor (Homo sapiens) (UniProt P16473); experiment: qHTS assay to identify small molecule antagonists of the thyroid stimulating hormone receptor (TSHR) signaling pathway (AID 1259385); also: nearly all actives have a fitted effect of over 20% in size; also: potency is read from the fitted curve at half-maximal effect
# In short: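 TSHR-HEK293 cells were plated and held 18 h at 37C/5% CO2, then given compound plus Ro20-1724 and stimulated with TSH at 1.5 ng/mL final. After 30 min at room temperature, cAMP was detected with cAMP-d2/anti-cAMP-cryptate (1 h) by fluorescence.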
# [17] = qHTS assay to identify small molecule antagonists of the progesterone receptor (PR) signaling pathway - cell viability counter screen (AID 1346798; active = well fitted curve in the direction sought with a large enough effect in the repeat runs; an effect the other way counts as inactive or inconclusive; also: nearly all actives have a fitted effect of over 50% in size; also: potency is read from the fitted curve at half-maximal effect)
# In short: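 Luminescence readout (CellTiter-Glo, 30 min, RT) of viability in PR-UAS-bla HEK293T cells exposed to compound and R5020 agonist for 16 hr at 37C, 5% CO2; run in the same wells as the beta-lactamase reporter read.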
# [18] = qHTS assay to identify small molecule antagonists of the TGF-beta/Smad signaling pathway - cell viability counter screen (AID 1346824; active = well fitted curve in the direction sought with a large enough effect in the repeat runs; an effect the other way counts as inactive or inconclusive; also: nearly all actives have a fitted effect of over 50% in size; also: potency is read from the fitted curve at half-maximal effect)
# In short: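 SBE-bla HEK 293T cells were plated overnight at 37 C, then given compounds in DMSO plus TGF-beta1 (added as 0.25 ng/mL solution) for 5 hr. After the bla read, CellTiter-Glo was added to the same wells and luminescence read after 30 min at room temperature.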
# [19] = biological target: Estrogen receptor beta (Homo sapiens) (UniProt Q92731); experiment: qHTS assay to identify small molecule agonists of the estrogen receptor beta (ER-beta) signaling pathway (AID 1259377; active = well fitted activation curve with a large enough effect in the signal ratio in the repeat runs, not every such curve was filed as active; the % refers to the signal ratio)
# In short: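 Beta-lactamase reporter readout: fluorescence of LiveBLAzer B/G FRET substrate after 2 h at room temperature, following 16 h compound treatment of ER-beta-UAS-bla HEK293T cells at 37C in 2% charcoal-stripped FBS medium.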
# [20] = biological target: Estrogen receptor beta (Homo sapiens) (UniProt Q92731); experiment: qHTS assay to identify small molecule antagonists of the estrogen receptor beta (ER-beta) signaling pathway (AID 1259378; active = well fitted inhibition curve with a large enough effect in the signal ratio in the repeat runs, not every such curve was filed as active; the % refers to the signal ratio; also: potency is read from the fitted curve at half-maximal effect)
# In short: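 ER-beta-UAS-bla HEK293T (GripTite) cells in 2% charcoal-stripped FBS medium were preincubated 6 hr at 37C, dosed with compound, then stimulated with 1 nM E2 (final) for 16 hr; beta-lactamase reporter read by B/G FRET fluorescence after 2 hr substrate loading.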
# Chain of Thyrotropin-releasing hormone receptor (Homo sapiens) (P34981 whole entry, looked up): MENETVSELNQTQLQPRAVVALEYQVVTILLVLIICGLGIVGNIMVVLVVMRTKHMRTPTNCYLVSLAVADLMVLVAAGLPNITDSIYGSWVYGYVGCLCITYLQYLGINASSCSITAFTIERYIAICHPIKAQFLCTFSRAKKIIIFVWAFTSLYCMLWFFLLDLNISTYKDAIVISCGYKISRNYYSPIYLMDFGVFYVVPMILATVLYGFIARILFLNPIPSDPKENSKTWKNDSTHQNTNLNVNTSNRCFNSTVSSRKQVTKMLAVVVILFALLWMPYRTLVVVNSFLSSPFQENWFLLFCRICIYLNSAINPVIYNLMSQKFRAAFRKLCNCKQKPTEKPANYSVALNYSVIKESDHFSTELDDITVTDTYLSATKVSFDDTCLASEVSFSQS
# Chain of Estrogen receptor (Homo sapiens) (P03372 whole entry, looked up): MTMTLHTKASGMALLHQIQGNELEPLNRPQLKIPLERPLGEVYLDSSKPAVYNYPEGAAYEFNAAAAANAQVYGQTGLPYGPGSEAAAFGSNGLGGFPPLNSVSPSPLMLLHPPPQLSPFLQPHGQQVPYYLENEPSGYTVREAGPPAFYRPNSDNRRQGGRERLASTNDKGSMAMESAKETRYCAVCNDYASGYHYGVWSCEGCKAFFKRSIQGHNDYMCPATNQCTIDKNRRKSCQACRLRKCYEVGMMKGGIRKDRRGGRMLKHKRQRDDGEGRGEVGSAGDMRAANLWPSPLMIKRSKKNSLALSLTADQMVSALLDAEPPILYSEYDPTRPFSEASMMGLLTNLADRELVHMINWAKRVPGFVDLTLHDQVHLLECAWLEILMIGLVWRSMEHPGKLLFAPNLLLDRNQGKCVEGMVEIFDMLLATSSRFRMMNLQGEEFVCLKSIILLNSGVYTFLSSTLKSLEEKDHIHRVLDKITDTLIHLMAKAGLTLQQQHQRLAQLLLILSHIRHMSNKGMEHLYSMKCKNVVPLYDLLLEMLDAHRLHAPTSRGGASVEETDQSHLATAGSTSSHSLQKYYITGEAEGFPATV
# Chain of Estrogen receptor beta (Homo sapiens) (Q92731 whole entry, looked up): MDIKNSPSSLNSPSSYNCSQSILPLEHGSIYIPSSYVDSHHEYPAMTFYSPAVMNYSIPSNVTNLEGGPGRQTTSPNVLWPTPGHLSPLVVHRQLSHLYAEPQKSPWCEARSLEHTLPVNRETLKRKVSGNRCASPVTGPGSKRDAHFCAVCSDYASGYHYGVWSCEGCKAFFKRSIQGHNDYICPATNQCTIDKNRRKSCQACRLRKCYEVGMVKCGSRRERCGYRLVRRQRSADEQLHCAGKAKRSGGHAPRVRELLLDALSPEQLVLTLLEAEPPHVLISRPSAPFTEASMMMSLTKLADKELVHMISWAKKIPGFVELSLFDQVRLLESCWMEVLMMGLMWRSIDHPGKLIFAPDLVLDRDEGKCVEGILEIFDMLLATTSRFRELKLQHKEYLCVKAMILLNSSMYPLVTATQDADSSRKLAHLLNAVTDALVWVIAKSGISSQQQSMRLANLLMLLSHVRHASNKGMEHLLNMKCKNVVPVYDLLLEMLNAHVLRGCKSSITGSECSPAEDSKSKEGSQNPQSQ
# Chain of Thyrotropin receptor (Homo sapiens) (P16473 whole entry, looked up): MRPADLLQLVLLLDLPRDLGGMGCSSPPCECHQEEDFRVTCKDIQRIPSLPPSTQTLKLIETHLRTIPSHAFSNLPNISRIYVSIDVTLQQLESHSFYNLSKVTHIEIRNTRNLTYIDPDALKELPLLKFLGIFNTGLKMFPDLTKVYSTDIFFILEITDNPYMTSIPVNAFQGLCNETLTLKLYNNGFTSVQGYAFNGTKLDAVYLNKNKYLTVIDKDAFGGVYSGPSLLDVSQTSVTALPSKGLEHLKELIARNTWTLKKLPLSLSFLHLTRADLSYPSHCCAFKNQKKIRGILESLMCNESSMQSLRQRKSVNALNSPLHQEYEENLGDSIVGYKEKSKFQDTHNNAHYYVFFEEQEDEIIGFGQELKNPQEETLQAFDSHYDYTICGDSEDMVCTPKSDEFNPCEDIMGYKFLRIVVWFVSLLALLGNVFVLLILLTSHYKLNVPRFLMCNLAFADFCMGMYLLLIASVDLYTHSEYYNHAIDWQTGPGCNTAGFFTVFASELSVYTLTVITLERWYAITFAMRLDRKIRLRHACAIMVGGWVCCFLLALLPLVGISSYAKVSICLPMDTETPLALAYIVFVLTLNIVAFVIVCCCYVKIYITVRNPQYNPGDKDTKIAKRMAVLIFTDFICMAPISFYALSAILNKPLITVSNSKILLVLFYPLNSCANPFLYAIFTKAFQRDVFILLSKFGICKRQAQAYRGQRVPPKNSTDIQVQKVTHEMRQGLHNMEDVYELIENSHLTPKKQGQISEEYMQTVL
# Chain of Progesterone receptor (Homo sapiens) (P06401 whole entry, looked up): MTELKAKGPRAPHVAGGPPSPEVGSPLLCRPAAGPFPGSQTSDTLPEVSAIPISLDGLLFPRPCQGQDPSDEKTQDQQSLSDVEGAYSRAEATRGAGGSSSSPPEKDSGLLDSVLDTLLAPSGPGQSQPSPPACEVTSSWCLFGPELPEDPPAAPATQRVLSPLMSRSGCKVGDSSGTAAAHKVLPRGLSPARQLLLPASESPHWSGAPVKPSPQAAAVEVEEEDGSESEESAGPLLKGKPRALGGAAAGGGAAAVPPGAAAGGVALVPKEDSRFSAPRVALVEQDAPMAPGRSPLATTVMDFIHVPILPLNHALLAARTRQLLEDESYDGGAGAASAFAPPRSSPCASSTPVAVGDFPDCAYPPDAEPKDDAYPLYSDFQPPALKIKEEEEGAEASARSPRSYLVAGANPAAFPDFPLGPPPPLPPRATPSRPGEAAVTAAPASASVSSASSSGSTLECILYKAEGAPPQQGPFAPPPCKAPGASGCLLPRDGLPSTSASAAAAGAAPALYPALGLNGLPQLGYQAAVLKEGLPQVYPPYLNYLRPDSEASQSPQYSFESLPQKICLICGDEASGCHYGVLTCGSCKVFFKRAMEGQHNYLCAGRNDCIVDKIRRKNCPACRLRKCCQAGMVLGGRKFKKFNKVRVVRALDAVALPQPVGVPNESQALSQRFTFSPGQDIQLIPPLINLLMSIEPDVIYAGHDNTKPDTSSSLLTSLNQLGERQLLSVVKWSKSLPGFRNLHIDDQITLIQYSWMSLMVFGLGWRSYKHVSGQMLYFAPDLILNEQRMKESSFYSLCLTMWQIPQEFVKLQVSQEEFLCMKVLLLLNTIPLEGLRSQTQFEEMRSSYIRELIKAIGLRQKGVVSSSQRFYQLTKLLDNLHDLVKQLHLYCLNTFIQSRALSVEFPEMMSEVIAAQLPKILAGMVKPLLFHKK
# Chain of Androgen receptor (Homo sapiens) (P10275 whole entry, looked up): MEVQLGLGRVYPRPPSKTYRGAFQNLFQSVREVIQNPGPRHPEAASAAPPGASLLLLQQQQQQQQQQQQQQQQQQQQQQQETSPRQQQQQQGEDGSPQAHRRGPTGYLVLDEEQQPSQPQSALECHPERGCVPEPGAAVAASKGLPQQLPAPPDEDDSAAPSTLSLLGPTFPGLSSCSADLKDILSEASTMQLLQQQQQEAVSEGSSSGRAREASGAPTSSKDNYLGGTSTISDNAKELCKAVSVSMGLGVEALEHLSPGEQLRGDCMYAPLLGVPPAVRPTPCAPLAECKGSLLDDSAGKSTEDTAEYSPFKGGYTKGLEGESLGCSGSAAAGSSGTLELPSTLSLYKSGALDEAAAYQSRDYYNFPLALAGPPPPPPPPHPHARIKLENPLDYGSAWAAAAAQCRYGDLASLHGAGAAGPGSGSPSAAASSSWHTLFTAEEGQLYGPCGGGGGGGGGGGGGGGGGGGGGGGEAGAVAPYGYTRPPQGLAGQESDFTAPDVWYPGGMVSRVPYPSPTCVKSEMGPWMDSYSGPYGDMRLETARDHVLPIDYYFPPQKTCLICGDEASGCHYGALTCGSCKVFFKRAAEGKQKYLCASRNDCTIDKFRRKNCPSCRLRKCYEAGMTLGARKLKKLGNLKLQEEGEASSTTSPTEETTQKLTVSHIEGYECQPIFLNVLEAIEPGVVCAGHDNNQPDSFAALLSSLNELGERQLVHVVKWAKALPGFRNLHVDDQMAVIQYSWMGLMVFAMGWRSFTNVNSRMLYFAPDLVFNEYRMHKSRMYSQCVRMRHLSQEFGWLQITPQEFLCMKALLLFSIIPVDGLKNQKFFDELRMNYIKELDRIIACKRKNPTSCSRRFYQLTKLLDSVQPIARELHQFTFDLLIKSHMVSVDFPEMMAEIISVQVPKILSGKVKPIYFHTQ
Compound,Potency [1],Potency [2],Potency [3],Potency [4],Potency [5],Potency [6],Potency [7],Potency [8],Potency [9],Potency [10],Potency [11],Potency [12],Potency [13],Potency [14],outcome [15],Potency [16],Potency [17],Potency [18],Potency [19],Potency [20]
O=C1C(Cl)=C(Cl)C(=O)C(Cl)=C1Cl,4.84 µM (active) and 12.2 µM (active),60.9 µM (active) and inactive,60.9 µM (active) and 54.5 µM (active),inactive,60.9 µM (active),inactive,inactive,inactive,inactive,inactive,inactive,inactive,–,–,–,–,–,–,–,–
Fc1ccc(C(OCCN2CCN(CCCc3ccccc3)CC2)c2ccc(F)cc2)cc1,5.31 µM (active),26.6 µM (active),26.6 µM (active),inactive,26.6 µM (active),inactive,–,–,–,–,inactive,inactive,inactive,29.8 µM (active),inactive,–,–,–,–,–
CC(Cc1ccccc1)N(C)Cc1ccco1 (stereo not given),inactive,inactive,inactive,inactive,inactive,inactive,–,–,inactive,inactive,inactive,inactive,–,inactive,inactive,inactive,inactive,inactive,–,–
CN(C)C(=S)SSC(=S)N(C)C,47.9 nM (active) and 306 nM (active) and 531 nM (active),60.3 µM (active) and 68.6 µM (active) and inactive,135 nM (active) and 1.72 µM (active) and 119 nM (active),inactive,479 nM (active) and 273 nM (active) and 237 nM (active),inactive,inactive,0.135 µM (active),344 nM (active) and 298 nM (active),34.2 µM (active) and inactive,–,–,–,–,inactive,–,170 nM (active) and 386 nM (active) and 266 nM (active),19.2 µM (active) and 43.6 µM (active) and 26.8 µM (active),–,–
O=P(Cl)(Cl)Cl,inactive,inactive,inactive,–,inactive,inactive,inactive,inactive,inactive,inactive,inactive,inactive,inactive,inactive,inactive,inactive,inactive,inactive,–,–
Cc1ccc(C)c2ccccc12,inactive,inactive,inactive,inactive,inactive,–,inactive,inactive,inactive,inactive,inactive,inactive,–,inactive,inactive,–,–,inactive,–,–
CC(Cc1ccc(O)cc1)NCC(O)c1cc(O)cc(O)c1 (stereo not given),inactive,inactive,inactive,–,inactive,inactive,inactive,inactive,inactive,inactive,inactive,inactive,0.668 µM (active),inactive,inactive,inactive,inactive,inactive,–,–
Nc1c(Cl)c(Cl)c(Cl)c(Cl)c1Cl,inactive,inactive,inactive,54.5 µM (active),inactive,–,1.22 µM (active),–,–,–,–,inactive,inactive,–,inactive,inactive,–,–,–,–
COc1ccc(Cc2nccc3cc(OC)c(OC)cc23)cc1OC,1.88 µM (active),–,inactive,inactive,inactive,–,inactive,inactive,–,inactive,inactive,inactive,–,13.3 µM (active),inactive,inactive,–,inactive,inactive,–
BrCC(Br)(Br)Br,inactive,–,inactive,inactive,inactive,inactive,inactive,–,inactive,inactive,–,inactive,–,inactive,inactive,–,–,inactive,inactive,–
Brc1ccc(Oc2ccc(Br)cc2Br)c(Br)c1,inactive,inactive,–,–,inactive,inactive,inactive,–,–,–,–,inactive,inactive,–,inactive,61.2 µM (active),inactive,inactive,inactive,–
CC(=O)[O][Pb]([c]1ccccc1)([c]1ccccc1)[c]1ccccc1,0.386 µM (active),–,4.86 µM (active),inactive,5.45 µM (active),inactive,–,–,4.33 µM (active),4.36 µM (active),–,–,–,19.3 µM (active),–,24.3 µM (active),4.33 µM (active),4.9 µM (active),–,0.969 µM (active)
Nc1ccc(Cl)cc1C(=O)c1ccccc1F,inactive,inactive,inactive,inactive,inactive,inactive,inactive,–,inactive,inactive,inactive,inactive,–,–,inactive,inactive,inactive,inactive,–,–
